# Assay results taken from the supplement of paper PMC10338343.
# ± gives the standard deviation.
# System: MILI (PIWIL2) piRISC loaded with L1MC piRNA (26 nt)
# Assay: pre-steady-state target cleavage rate (min^-1); guide: L1MC piRNA 5'p-UAACUAAAUACUAUGCAAGCUGUAGG; MIWI and MILI are mouse PIWI proteins and EfPiwi is from a freshwater sponge; tags in brackets are library labels; higher = faster piRNA-guided slicing of the target
# Details: auxiliary factor: 500 nM mouse GTSF1
# How it was run: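 The pre-steady-state cleavage rate was calculated from a burst-and-steady-state fit. Data came from Cleave-'n-Seq, in which […] transcribed, DNA-blocked target RNA library was mixed with 1 nM active affinity-purified piRISC carrying one synthetic guide, with or without 500 nM GTSF1 partner protein, in HEPES–potassium acetate buffer at 33 °C for 0–8 or 0–960 min. Uncleaved targets were sequenced and normalised to depth and to weakly complementary targets, three trials were pooled, and k3 was capped at 0.0001 min^-1.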
# 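Also: 1 nM active piRISC with 0.1 nM target library at 33 °C single turnover.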
row,Sequence,pre-steady-state target cleavage rate
1,UCCUGGAUGUCGAAGCAUAGUACUUUAGUUA,0.00532 ± 0.0027
2,UCCUGGAUGUCCUUGCAUAGUGAUUUAGUUA,0.0104 ± 0.0052
3,UCCUGGAUGUCCUUGCUUACUAUUUAGUUA,0.016 ± 0.0064
4,UCCUGCUAGAGCUUGCAUAGUAUUUACUUA,0.175 ± 0.042
5,UCCUGGAUGAGCUAGGAUAGUAUUUAGUUA,0.131 ± 0.021
6,UCCUGGAUGUCGUUGCAAAGUAUUUAGUUA,0.0181 ± 0.0047
7,UCCUCGUACAGCUUGGAUAGUAUUUAGUUA,0.265 ± 0.012
8,UCCUGGAUGAGCUAGCAAAGUAUUUAGUUA,0.0455 ± 0.0079
9,UCCUGGAUCAGCUUGCUUAGUAUUUACUUA,0.203 ± 0.025
10,UCCUGGAUGUCGUUGCUUAGUAUAUAGUUA,0.0611 ± 0.014
11,UCCUCCUUCAGCUUGCAUAGUAUUUUGUUA,0.139 ± 0.021
12,UCCUGGAUGACCUUGCAUUGUAUUUAGUUA,0.0617 ± 0.0098
13,UCCUGGAUGUGCUCGCAUAGUAUUUAGUUA,0.155 ± 0.018
14,UCCUGGAUGAGCUUGGAUAGUAUUUAGUAA,0.178 ± 0.027
15,UCCUGGUACAGCUUGCAUUGAAUUUAGUUA,0.047 ± 0.015
16,UCCUGGAUGAGCUUGCUAAGUAUUUAGUUA,0.0294 ± 0.0061
17,UCCUGGAUCAGCUUGCAUAGAUAUUUAGUUA,0.0135 ± 0.004
18,UCCUGGAUGUGCUUGCUAGUAUUUAGUUA,0.00654 ± 0.0035
19,UCCUGGAUGUCGAUGCAUAGUAUUUAGUUG [g2:g17:cont:t1G],0.0776 ± 0.013
20,UCCUCCUACAGGUUGCAUUGUAUUUAGUUA,0.152 ± 0.012

row,Sequence,pre-steady-state target cleavage rate
1,UCCUGGAUGUCCUGUGCAUAGUAUUUAGUUA,0.0823 ± 0.025
2,UCCUGCAACACCUUGCAUAGUAUUUAGUUA,0.192 ± 0.026
3,UCCUGGUACAGCUUGCAUAGUAUAUUAGUUA,0.26 ± 0.039
4,UCCUGGAACAGGAAGCAUAGUAUUUAGUAA,0.146 ± 0.013
5,UCCUGGAUGUCGUUGCAUAGUAUUGAGUUA,0.0312 ± 0.011
6,UCCUCCUACAGCUUGCUUAGUAUUUAGUAA,0.203 ± 0.017
7,UCCUGGAUGUGCUUGCAGAGUAUUUAGUUA,0.0463 ± 0.009
8,UCCUGGAUGUGCUAGCAUUGUAUUUAGUUA,0.0146 ± 0.0031
9,UCCUGGAUCAGCUUGCAUAGUAUUCUAGUUA,0.239 ± 0.034
10,UCCUGGAUGUGCUUGAUAGUAUUUAGUUA,0.00721 ± 0.0036
11,UCCUGGAUGUCGUUGCAUUGUAUUUAGUUA,0.0197 ± 0.0048
12,UCCUGGAUGUCGUUGCAUCGUAUUUAGUUA,0.0281 ± 0.0074
13,UCCUGGAUGUCGAUGCAUAGUAUUUAAGUUA,0.145 ± 0.019
14,UCCUCCUACAGCUUGAUAGUAUUUAGUUA,0.147 ± 0.014
15,UCCUGGAUGAGCUUGGAUAGUUUUUAGUUA,0.0261 ± 0.0072
16,UCCUGGAACAGCUUGCAUAGUAUUUAGUUUA,0.321 ± 0.018
17,UCCUGGAUGAGCUUGCAAACUAUUUAGUUA,0.00935 ± 0.0025
18,UCCUGGAUGUGCAUGGAUAGUAUUUAGUUA,0.11 ± 0.013
19,UCCUGGAUGUCGAAGCAUAGUAUCUUAGUUA,0.0223 ± 0.0048
20,UCCUGGUACAGCAACCAUAGUAUUUAGUAA,0.313 ± 0.064
